Assay results reported in article PMC4336329 (PLoS ONE, 2015).
About 14,000 (4.5%) of roughly 310,000 compounds showed an effect of 50% or more. Effects have a minus sign here. The sample as a whole holds a higher share of strong results than the screen did.

These compounds were tested against human ether-à-go-go-related gene (hERG) potassium channel (human, UniProt Q12809) (assay: primary screen, population patch clamp on CHO cells stably expressing hERG; higher = less effect of the substance).
Chain of human ether-à-go-go-related gene (hERG) potassium channel (Q12809 whole entry, looked up): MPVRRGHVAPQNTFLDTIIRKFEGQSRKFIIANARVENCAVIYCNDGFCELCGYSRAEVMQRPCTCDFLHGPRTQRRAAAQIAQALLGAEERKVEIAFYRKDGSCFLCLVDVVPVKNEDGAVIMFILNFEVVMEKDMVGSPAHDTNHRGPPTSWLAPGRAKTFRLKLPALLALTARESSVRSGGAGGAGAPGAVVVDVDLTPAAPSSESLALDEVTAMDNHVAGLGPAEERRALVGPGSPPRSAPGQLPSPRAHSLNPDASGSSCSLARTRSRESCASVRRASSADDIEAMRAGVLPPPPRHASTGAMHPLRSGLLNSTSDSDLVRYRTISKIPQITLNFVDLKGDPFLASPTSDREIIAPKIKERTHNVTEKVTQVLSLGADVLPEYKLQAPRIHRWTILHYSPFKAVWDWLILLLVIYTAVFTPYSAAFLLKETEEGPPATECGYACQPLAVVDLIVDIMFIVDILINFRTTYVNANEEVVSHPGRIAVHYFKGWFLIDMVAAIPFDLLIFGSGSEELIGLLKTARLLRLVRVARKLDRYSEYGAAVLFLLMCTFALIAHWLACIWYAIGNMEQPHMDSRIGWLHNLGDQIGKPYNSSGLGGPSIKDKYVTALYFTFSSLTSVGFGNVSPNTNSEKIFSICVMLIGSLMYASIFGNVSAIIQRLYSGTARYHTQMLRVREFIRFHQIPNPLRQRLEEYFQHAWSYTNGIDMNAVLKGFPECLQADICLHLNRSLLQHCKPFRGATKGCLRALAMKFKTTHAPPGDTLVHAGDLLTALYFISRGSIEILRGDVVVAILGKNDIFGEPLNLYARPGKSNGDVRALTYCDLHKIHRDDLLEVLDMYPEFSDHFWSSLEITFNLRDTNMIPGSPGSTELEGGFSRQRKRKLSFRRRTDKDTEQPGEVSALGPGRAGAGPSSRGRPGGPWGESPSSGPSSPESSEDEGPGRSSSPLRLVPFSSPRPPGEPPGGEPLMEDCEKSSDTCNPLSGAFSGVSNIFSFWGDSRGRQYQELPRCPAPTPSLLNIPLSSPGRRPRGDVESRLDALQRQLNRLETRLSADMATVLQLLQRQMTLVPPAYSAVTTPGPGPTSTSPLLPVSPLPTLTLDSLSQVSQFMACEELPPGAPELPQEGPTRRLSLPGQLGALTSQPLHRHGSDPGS
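Further: peak tail current of the secondary pulse compared with the same well before compound.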

| SMILES | hERG current change (%, negative = inhibition) at 10uM [%] |
| --- | --- |
| Cc1ccc(N(Cc2cc3ccccc3[nH]c2=O)C(=O)c2cccs2)cc1C | 9.8 |
| CC(=O)c1ccc(NC(=O)C(C)Nc2ccc(Cl)cc2)cc1 (centres unmarked) | -4.45 |
| CCOc1ccc(NC(=O)CN2C(=O)NC(C)(c3ccc(OC(F)F)cc3)C2=O)cc1 (centres unmarked) | -16.1 |
| Cc1ccc2oc(C(=O)NCC(c3ccco3)N3CCCC3)c(C)c2c1 (centres unmarked) | -33.8 |
| O=C(O)C1=C[C@@H](c2ccccc2)C[C@@H](OCCCCO)O1 | 8.4 |
| COc1ccc(C(C(=O)NC2CCCC2)N(Cc2cccnc2)C(=O)Cc2cccs2)cc1OC (centres unmarked) | -1.66 |
| Cc1cccc(CN2CCCC(C(=O)c3ccc4c5c(cccc35)CC4)C2)n1 (centres unmarked) | -40.7 |
| CC1(C)SC2c3ccccc3C(=O)N2[C@@H]1C(=O)NC1CC1 (some centres unmarked) | 9.97 |
| CC1CN(c2ccc([N+](=O)[O-])cc2Cl)CCN1S(C)(=O)=O (centres unmarked) | -47.2 |
| O=[N+]([O-])c1ccc(CSc2nc3ncc(Br)cc3[nH]2)cc1 | 6.04 |
| CCOC(=O)N1CCN(C(=O)/C(=C/c2ccc(Cl)cc2)NC(=O)c2ccccc2)CC1 | -74.7 |
| CCOC(=O)C1(CC2CCCCO2)CCN(C(=O)Nc2ccc(SC)cc2)CC1 (centres unmarked) | 2.65 |
| O=C(c1ccc(N2CCN(C3CC(=O)N(Cc4cccs4)C3=O)CC2)cc1)c1cccnc1 (centres unmarked) | -73.5 |
| CC1(OC(=O)CCc2ccccc2)C(=O)C=C2C=C(c3ccc(C#N)cc3)N(CC3CC3)C=C2C1=O (centres unmarked) | -44.6 |
| O=C(CCN1CCN(CC(=O)Nc2ccccc2F)CC1)Nc1ccccc1F | -65.4 |
| CCC(C)NC(=O)C1CCN(CCCc2ccccc2)CC1.O=C(O)C(=O)O (centres unmarked) | -1.26 |
| COc1ccc(S(=O)(=O)N(CCCN2CCOCC2)Cc2ccc(OC)c(OC)c2)cc1 | -39.9 |
| CCC12CN(C(=O)c3ccc(OC)cc3)CC(CC)(CN(C(=O)c3ccc(OC)cc3)C1)C2=O | 3.45 |
| Cc1ccc(-c2nnc(N3CCN(C(=O)CN4CCOCC4)CC3)c3ccccc23)cc1 | -31.5 |
| Cc1c(Cl)cccc1NC(=O)CN1CCN(CCN=CC2=C(O)CC(c3ccccc3)CC2=O)CC1 (centres unmarked) | -19.9 |
| COc1ccc(CNCCC(c2ccc(OC(C)C)cc2)c2ccccc2OC)cc1 (centres unmarked) | -66.1 |
| CCOC(=O)C1CCCN(c2nc3ccccc3nc2C(C#N)C(=O)OCCOC)C1 (centres unmarked) | -66 |
| O=C(C1CCN(S(=O)(=O)c2ccc(Br)s2)CC1)N1CCc2ccccc21 | -46.8 |

| SMILES | hERG current change (%, negative = inhibition) at 10uM [%] |
| --- | --- |
| CC(=O)N1CCC(N(CCCOC(C)C)S(=O)(=O)c2ccc([N+](=O)[O-])cc2)CC1 | -35.3 |
| OCC(O)CSc1nc(-c2ccccc2)nc2c1CCC2 (centres unmarked) | 2.22 |
| CCOC(=O)c1c(NC(C)=O)sc2c(OCC(O)CNC(C)(C)C)c(Br)ccc12 (centres unmarked) | -11.8 |
| CC(C)(C)C(=O)/C=C(\N)c1ccncc1 | 1.74 |
| CC1CCCN(C(=O)CN2C(=O)C(C)Oc3ccccc32)C1 (centres unmarked) | 8.2 |
| O=C1CC[C@@H](CN(Cc2ccccn2)Cc2nc(Cc3cccc(C(F)(F)F)c3)no2)N1 | -48.4 |
| CN(C)C(=O)Oc1cccc(OCc2n(C)c3ccccc3[n+]2C)c1.[Cl-] | 14.7 |
| Cc1ccc(S(=O)(=O)NCC2CCC(C(=O)NCc3ccc4c(c3)OCO4)CC2)cc1 (centres unmarked) | -0.473 |
| COc1ccc(/C=C(\NC(=O)c2ccc(C)cc2)C(=O)N2CCCCC2)cc1 | -55.2 |
| CC(=O)Nc1sc2c(c1C(N)=O)CCCC2 | 22.8 |
| COC(=O)CCCC1=CC2=C(c3ccccc3)C(=O)C(C)(OC(=O)C3CCCC3)C(=O)C2=CN1Cc1ccc(OC)cc1 (centres unmarked) | -4.26 |
| CCOC(=O)c1c(C)[nH]c(C)c1C(=O)COC(=O)c1cccc(S(=O)(=O)NC)c1 | -7.56 |
| COc1ccc(C[C@H]2CN3C(=NC[C@H]3C)N2CCNC(=O)c2ccc(C)c(Br)c2)cc1 | -72 |
| O=C(CC1C(=O)NCCN1Cc1ccc(-c2ccccc2)cc1)NCCOc1cccnc1 (centres unmarked) | -25.9 |
| O=C(CCc1nnc2ccc(NCc3ccccc3)nn12)NC1CCCC1 | 11.1 |
| Cc1c(NC(=O)C(C)n2cc([N+](=O)[O-])cn2)c(=O)n(-c2ccccc2)n1C (centres unmarked) | 19.4 |
| COc1ccc(-n2c(SCC#N)nnc2-c2cccnc2)cc1 | -34 |
| CCOc1cc(Br)c(C=O)cc1OCC | 22.1 |
| COc1cc(NC(=O)C2CC2)c(OC)cc1NC(=O)CCC(=O)NC1CCN(Cc2ccccc2)CC1 | 2.82 |
| CCN1CCN(c2nc3ccccc3nc2NS(=O)(=O)c2ccc(NC(C)=O)cc2)CC1 | 5.21 |
| Cc1nc2ncnn2c(C)c1CCC(=O)N1CCN(Cc2ccccc2)CC1 | -7.67 |
| CCN1CCN(CC(=O)c2c[nH]c3ccc(C)cc23)CC1 | -4.16 |
| Cc1ccc2oc(C(=O)N3CCN(CCO)CC3)c(C)c2c1 | 13.7 |

| SMILES | hERG current change (%, negative = inhibition) at 10uM [%] |
| --- | --- |
| CCS(=O)(=O)N1CCN(Cc2ccc([N+](=O)[O-])cc2)CC1.O=C(O)C(=O)O | -44.4 |
| CCN1CCN(c2ccc(N3CCN(C(=O)c4ccc(Br)o4)CC3)nn2)CC1 | -71.5 |
| COc1ccccc1NC(=O)N(Cc1ccco1)Cc1cc2ccc(C)c(C)c2[nH]c1=O | 8.85 |
| O=C(c1ccc(OC2CCN(C/C=C/c3ccc(F)cc3)CC2)cc1)N1CCCCC1 | -64.9 |
| CCN(CC)S(=O)(=O)c1cccc(C(=O)Nc2nncs2)c1 | 1.66 |
| O=C(CCc1nnc(Cc2ccc(-c3ccccc3)cc2)o1)NCC1CC1 | -4.72 |
| O=S(=O)(c1ccc(NC(=S)Nc2ccc3c(c2)OCO3)cc1)N1CCOCC1 | 13.1 |
| CN(Cc1ccccc1)C(=O)CCC1CCN(C(=O)c2ccccc2C(F)(F)F)CC1 | 8.38 |
| CCCNC(=S)NC1CC2CCC(C1)N2Cc1ccccc1 (centres unmarked) | -35.7 |
| Clc1ccc(C(Cn2ccnc2)OCc2c(Cl)cccc2Cl)c(Cl)c1 (centres unmarked) | -32 |
| CCN1/C(=C\C=C\C2=[N+](CC)c3ccccc3C2(C)C)C(C)(C)c2ccccc21.[O-][Cl+3]([O-])([O-])[O-] | -96.7 |
| O=C(COc1ccc2ccccc2c1)Nc1ccccc1C(=O)O | 26.6 |
| NS(=O)(=O)c1ccc(CCNC(=O)c2cc([N+](=O)[O-])ccc2N2CCOCC2)cc1 | -15.2 |
| CCOC(=O)N1CCN(c2nc(-c3ccccc3)c3cc(C)ccc3n2)CC1 | -8.98 |
| COc1ccc2c(c1)c(C(=O)CN1CCN(C)CC1)c(C)n2Cc1ccccc1 | -35 |
| Cc1ccc(C)c(S(=O)(=O)N2CCCC2CNC(=O)C(=O)NCCc2ccco2)c1 (centres unmarked) | -21.2 |
| COc1ccc(NC(=O)Cn2c(=O)oc3cc(S(=O)(=O)N4CCCC4)ccc32)c(OC)c1 | 7.38 |
| Cc1ccc(CN2C3=NC(=O)CN3c3ccccc32)cc1 | -5.41 |
| COc1ccc(S(=O)(=O)N2CCN(Cc3cccc([N+](=O)[O-])c3)CC2)cc1 | -87.4 |
| COc1ccc(C(=O)NCCc2c[nH]c3ccccc23)cc1S(=O)(=O)N1CCOCC1 | -9.63 |
| O=C1COc2ccc(C(=O)COC(=O)CNC(=O)c3ccccc3)cc2N1 | -4.81 |
| O=C(COC(=O)c1cc([N+](=O)[O-])ccc1N1CCOCC1)Nc1cc(F)ccc1F | -49.8 |
| O=C(/C=C/c1cccc(F)c1)Nc1cc(S(=O)(=O)N2CCOCC2)ccc1N1CCCC1 | -57.7 |

| SMILES | hERG current change (%, negative = inhibition) at 10uM [%] |
| --- | --- |
| COc1ccc(NC(=O)CN(C)CC(=O)Nc2ccc(Cl)cc2[N+](=O)[O-])cc1 | -48 |
| Cc1ccc(S(=O)(=O)N2CCOCC2)cc1NC(=O)CSc1nnc2cc(C)c3ccccc3n12 | -61.8 |
| Cc1cc(=O)[nH]c(SCC(=O)Nc2ccc(S(=O)(=O)N3CCOCC3)cc2)n1 | -3.3 |
| O=C(Nc1ccnn1C1CCN(Cc2cc3ccccc3[nH]2)CC1)C1CCOC1 (centres unmarked) | -31.5 |
| COc1ccc(N(CC(=O)Nc2cc(Cl)ccc2C)S(=O)(=O)c2c(C)noc2C)cc1 | 16.7 |
| C=CCc1ccc(OCC(O)CN2CCN(c3ccccc3)CC2)c(OC)c1.Cl (centres unmarked) | -70.3 |
| COc1ccc(-c2noc(CSc3nc(N)cc(=O)[nH]3)n2)cc1 | 0.145 |
| CNC(=S)Nc1cccc(S(=O)(=O)NC2=NCCC2)c1 | -7.6 |
| COc1ccc(CN2CCN(Cc3csc(C(C)=O)c3)CC2CCO)c(C)c1C (centres unmarked) | -58.1 |
| CC(NC(=S)Nc1ccccc1Cl)C(c1cccs1)N1CCCC1 (centres unmarked) | -10.2 |
| CN1CCN(CC/C=C2/c3ccccc3Sc3ccc(S(=O)(=O)N(C)C)cc32)CC1 | -64.7 |
| CCC1(CC)NC(=O)N(CC(=O)OC(C)C(=O)Nc2ccc(NC(C)=O)cc2)C1=O (centres unmarked) | 3.1 |
| COC(=O)c1ccccc1NC(=O)c1cc2nc(C3CC3)cc(C(F)(F)F)n2n1 | 9.42 |
| O=C(NCCCn1ccnc1)c1noc2c1CCc1ccccc1-2 | -45.9 |
| CC(C)c1ccccc1OCCNC(=O)c1cccnc1 | -1.33 |
| O=C(O)CCC(=O)N1CCN(c2nc(-c3ccccc3)c3ccccc3n2)CC1 | 13.7 |
| NC1=NC(=O)/C(=C\c2ccco2)S1 | 19.2 |
| CC(C)CC1c2[nH]c3ccccc3c2CCN1CCCn1cccn1 (centres unmarked) | -63.1 |
| Cc1ccc(-n2c(CSc3nc(C)cc(C)n3)nnc2SCC(=O)N2CCCC2)cc1 | -8.81 |
| CC(C)Oc1ccc(CN2CCCC(CO)(Cc3ccccc3)C2)cc1CO (centres unmarked) | -43.1 |
